Counter-ions that a name gives are not always drawn. ± gives the standard deviation of the averaged measurements.
Assays:
[1] = system: Saccharomyces cerevisiae BY4741 SeMeCo community; assay: mean cell size (pixel area) (pixels); higher = larger cells; conditions: 10 µM; 24 h; SM minimal medium
How it was run: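 Mean cell pixel area per well was measured in a four-plasmid fluorescent community of Saccharomyces cerevisiae BY4741, where every plasmid complements one auxotrophy and carries a fluorescent marker. Cells from an overnight preculture at OD600 = 1.0 were diluted to OD600 = 0.3 and dispensed at 70 µl into 384-well plates acoustically predosed with drug to a final 10 µM in SM medium. Incubation lasted 24 h, followed by paraformaldehyde fixation, automated confocal imaging and analysis in Harmony. Reported figures are averaged over 3 replicates. Same SeMeCo high-content imaging drug screen: Selleck FDA-approved drugs at 10 µM, 24 h in SM medium, 384-well plates, 3 replicates.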

[2] = system: Saccharomyces cerevisiae BY4741 SeMeCo community; assay: z-score of prototroph abundance vs DMSO median; higher = larger share of this subpopulation than in DMSO controls; conditions: 10 µM; 24 h; SM minimal medium; subpopulation (auxotrophy): Prototroph
How it was run: (§1)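 Automated confocal microscopy of paraformaldehyde-fixed cells was used to follow a Saccharomyces cerevisiae BY4741 community carrying four plasmids, each restoring one auxotrophy and encoding a distinct fluorescent protein. The community was pre-grown overnight to OD600 1.0, diluted to 0.3, and added at 70 µl to 384-well plates acoustically predosed with library drugs (10 µM final) for 24 h of growth in minimal SM medium. Single-auxotroph fluorescent strains set thresholds and autofluorescence correction, and each subpopulation's abundance was scored as a z-score against the vehicle-well median.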

[3] = system: Saccharomyces cerevisiae BY4741 SeMeCo community; assay: z-score of subpopulation abundance vs DMSO median, subpopulation auxotrophic for M; higher = larger share of this subpopulation than in DMSO controls; conditions: 10 µM; 24 h; SM minimal medium; subpopulation (auxotrophy): M
How it was run: as §1

[4] = system: Saccharomyces cerevisiae BY4741 SeMeCo community; assay: z-score of subpopulation abundance vs DMSO median, subpopulation auxotrophic for L; higher = larger share of this subpopulation than in DMSO controls; conditions: 10 µM; 24 h; SM minimal medium; subpopulation (auxotrophy): L
How it was run: as §1

[5] = system: Saccharomyces cerevisiae BY4741 SeMeCo community; assay: z-score of subpopulation abundance vs DMSO median, subpopulation auxotrophic for U; higher = larger share of this subpopulation than in DMSO controls; conditions: 10 µM; 24 h; SM minimal medium; subpopulation (auxotrophy): U
How it was run: as §1

[6] = system: Saccharomyces cerevisiae BY4741 SeMeCo community; assay: z-score of subpopulation abundance vs DMSO median, subpopulation auxotrophic for H; higher = larger share of this subpopulation than in DMSO controls; conditions: 10 µM; 24 h; SM minimal medium; subpopulation (auxotrophy): H
How it was run: as §1

[7] = system: Saccharomyces cerevisiae BY4741 SeMeCo community; assay: z-score of subpopulation abundance vs DMSO median, subpopulation auxotrophic for LU; higher = larger share of this subpopulation than in DMSO controls; conditions: 10 µM; 24 h; SM minimal medium; subpopulation (auxotrophy): LU
How it was run: as §1

[8] = system: Saccharomyces cerevisiae BY4741 SeMeCo community; assay: z-score of subpopulation abundance vs DMSO median, subpopulation auxotrophic for LM; higher = larger share of this subpopulation than in DMSO controls; conditions: 10 µM; 24 h; SM minimal medium; subpopulation (auxotrophy): LM
How it was run: as §1

[9] = system: Saccharomyces cerevisiae BY4741 SeMeCo community; assay: z-score of subpopulation abundance vs DMSO median, subpopulation auxotrophic for HM; higher = larger share of this subpopulation than in DMSO controls; conditions: 10 µM; 24 h; SM minimal medium; subpopulation (auxotrophy): HM
How it was run: as §1

[10] = system: Saccharomyces cerevisiae BY4741 SeMeCo community; assay: z-score of subpopulation abundance vs DMSO median, subpopulation auxotrophic for HU; higher = larger share of this subpopulation than in DMSO controls; conditions: 10 µM; 24 h; SM minimal medium; subpopulation (auxotrophy): HU
How it was run: as §1

[11] = system: Saccharomyces cerevisiae BY4741 SeMeCo community; assay: z-score of subpopulation abundance vs DMSO median, subpopulation auxotrophic for UM; higher = larger share of this subpopulation than in DMSO controls; conditions: 10 µM; 24 h; SM minimal medium; subpopulation (auxotrophy): UM
How it was run: as §1

[12] = system: Saccharomyces cerevisiae BY4741 SeMeCo community; assay: z-score of subpopulation abundance vs DMSO median, subpopulation auxotrophic for HL; higher = larger share of this subpopulation than in DMSO controls; conditions: 10 µM; 24 h; SM minimal medium; subpopulation (auxotrophy): HL
How it was run: as §1

[13] = system: Saccharomyces cerevisiae BY4741 SeMeCo community; assay: z-score of subpopulation abundance vs DMSO median, subpopulation auxotrophic for HLU; higher = larger share of this subpopulation than in DMSO controls; conditions: 10 µM; 24 h; SM minimal medium; subpopulation (auxotrophy): HLU
How it was run: as §1

[14] = system: Saccharomyces cerevisiae BY4741 SeMeCo community; assay: z-score of subpopulation abundance vs DMSO median, subpopulation auxotrophic for HLM; higher = larger share of this subpopulation than in DMSO controls; conditions: 10 µM; 24 h; SM minimal medium; subpopulation (auxotrophy): HLM
How it was run: as §1

[15] = system: Saccharomyces cerevisiae BY4741 SeMeCo community; assay: z-score of subpopulation abundance vs DMSO median, subpopulation auxotrophic for HUM; higher = larger share of this subpopulation than in DMSO controls; conditions: 10 µM; 24 h; SM minimal medium; subpopulation (auxotrophy): HUM
How it was run: as §1

[16] = system: Saccharomyces cerevisiae BY4741 SeMeCo community; assay: z-score of subpopulation abundance vs DMSO median, subpopulation auxotrophic for LUM; higher = larger share of this subpopulation than in DMSO controls; conditions: 10 µM; 24 h; SM minimal medium; subpopulation (auxotrophy): LUM
How it was run: as §1

[17] = system: Saccharomyces cerevisiae BY4741 SeMeCo community; assay: z-score of subpopulation abundance vs DMSO median, subpopulation auxotrophic for HLUM; higher = larger share of this subpopulation than in DMSO controls; conditions: 10 µM; 24 h; SM minimal medium; subpopulation (auxotrophy): HLUM
How it was run: as §1

Row | SMILES | mean cell size [1] | z-score of prototroph abundance [2] | z-score of subpopulation abundance [3] | z-score of subpopulation abundance [4] | z-score of subpopulation abundance [5] | z-score of subpopulation abundance [6] | z-score of subpopulation abundance [7] | z-score of subpopulation abundance [8] | z-score of subpopulation abundance [9] | z-score of subpopulation abundance [10] | z-score of subpopulation abundance [11] | z-score of subpopulation abundance [12] | z-score of subpopulation abundance [13] | z-score of subpopulation abundance [14] | z-score of subpopulation abundance [15] | z-score of subpopulation abundance [16] | z-score of subpopulation abundance [17]
1 | COC(=O)C1=C(C)NC(C)=C(C(=O)OC(C)(C)CN(C)CCC(c2ccccc2)c2ccccc2)C1c1cccc([N+](=O)[O-])c1 (stereo not given) [Lercanidipine] | 12.1 ± 0.16 | -0.62 | 0.27 | 1.24 | -0.86 | 2.07 | 0.17 | 0.9 | 0.81 | 0.16 | -0.89 | 2.31 | 0.93 | 1.04 | 0.23 | 0.13 | 1.54
2 | C=C[C@]1(C)C[C@@H](OC(=O)CS[C@@H]2C[C@H]3CC[C@@H](C2)N3C)[C@]2(C)[C@H](C)CC[C@]3(CCC(=O)[C@H]32)[C@@H](C)[C@@H]1O [Retapamulin] | 12.42 ± 0.093 | -0.09 | -0.9 | -0.16 | 0.79 | -0.84 | 1.21 | 0.32 | -0.99 | 0.72 | 0.21 | -0.57 | 0.45 | -0.52 | 0.06 | 0.62 | 0.65
3 | COC(=O)Nc1nc2cc(C(=O)c3ccc(F)cc3)ccc2[nH]1 [Flubendazole] | 12.19 ± 0.12 | 0.01 | -0.07 | 0.41 | -0.99 | 1.19 | -0.32 | 0.25 | 0.64 | 0.34 | – | 0.98 | 0.3 | -0.42 | 0.06 | 0.68 | -0.02
4 | C[C@]12CC[C@@H]3c4ccc(O)cc4C[C@@H](CCCCCCCCC[S+]([O-])CCCC(F)(F)C(F)(F)F)[C@H]3[C@@H]1CC[C@@H]2O (stereo not given in full) [Fulvestrant] | 12.4 ± 0.074 | -1.17 | 0.89 | 1.23 | -0.43 | 0.56 | 0.81 | 1.39 | 0.9 | 0.88 | 0.53 | – | 1.48 | 0.89 | 1.23 | 1.7 | 1.35
5 | C[C@]12CC[C@@H]3c4ccc(O)cc4CC[C@H]3[C@@H]1C[C@@H](O)[C@@H]2O [Estriol] | 12.41 ± 0.12 | 0.65 | -0.11 | 0.63 | -0.19 | – | -0.08 | 0.01 | -0.18 | -0.16 | – | -0.01 | -0.08 | 0.3 | -0.83 | -0.23 | -0.69
6 | COc1cccc(-c2c(C)n(Cc3c(F)cccc3C(F)(F)F)c(=O)n(C[C@H](NCCCC(=O)O)c3ccccc3)c2=O)c1F [Elagolix Sodium] | 12.5 ± 0.27 | 0.61 | -0.72 | -0.55 | 0.24 | 1.38 | -0.52 | -0.38 | -0.13 | 0.74 | -0.27 | 0.13 | -0.37 | -0.27 | 0.12 | -0.77 | -0.29
7 | Oc1c(I)cc(I)c2cccnc12 [Diiodohydroxyquinoline] | 12.1 ± 0.48 | -3.05 | -0.3 | 0.99 | 2.25 | 2.75 | 3.93 | 0.38 | 2.21 | 2.97 | 0.65 | 2.9 | 4.17 | 2.46 | 1.2 | 2.87 | 1.67
8 | CC[C@H]1OC(=O)[C@H](C)[C@@H](O[C@H]2C[C@@](C)(OC)[C@@H](O)[C@H](C)O2)[C@H](C)[C@@H](O[C@@H]2O[C@H](C)C[C@H](N(C)C)[C@H]2O)[C@](C)(O)C[C@@H](C)C(=O)[C@H](C)[C@@H](O)[C@]1(C)O [Erythromycin] | 12.3 ± 0.15 | -0.5 | 0.24 | 1.96 | -1.28 | 1 | 0.03 | 1.38 | 0.91 | -0.18 | -0.8 | – | 1 | 0.66 | -0.16 | 1.19 | 0.28
9 | CCCC(=O)OCOC(=O)C1=C(C)NC(C)=C(C(=O)OC)C1c1cccc(Cl)c1Cl (stereo not given) [Clevidipine Butyrate] | 12.4 ± 0.13 | 1.07 | 4.72 | 2.14 | -3.89 | 1.96 | -5.98 | 3.42 | 2.78 | -5.62 | -5.87 | 2.31 | -3.55 | 3.24 | -4.83 | -4.1 | 0.59
10 | CC(=O)OCC1=C(C(=O)O)N2C(=O)[C@@H](NC(=O)CSc3ccncc3)[C@H]2SC1 [Cephapirin Benzathine] | 12.7 ± 0.17 | -0.46 | -0.98 | -0.54 | 1.05 | 1.45 | 0.44 | 0.09 | 0.66 | 1.01 | – | 0.48 | 0.25 | 0.47 | 0.27 | -0.22 | -0.55
11 | Cc1nccn1CC1CCc2c(c3ccccc3n2C)C1=O (stereo not given) [Ondansetron HCl] | 12.4 ± 0.2 | 0.89 | -1.05 | -0.44 | 0.47 | -0.7 | -0.06 | -0.49 | -0.93 | -0.51 | 0.08 | -0.77 | -0.69 | -0.71 | -0.03 | -0.9 | -0.89
12 | CCC(=O)O[C@@H]1CC(=O)O[C@H](C)C/C=C/C=C/[C@H](O)[C@H](C)C[C@H](CC=O)[C@H](O[C@@H]2O[C@H](C)[C@@H](O[C@H]3C[C@@](C)(O)[C@@H](OC(=O)CC)[C@H](C)O3)[C@H](N(C)C)[C@H]2O)[C@H]1OC [Midecamycin] | 12.33 ± 0.1 | -0.41 | 1.11 | -0.17 | -0.73 | 0.88 | -0.66 | 0.61 | 1.3 | 0.44 | -0.3 | 1.52 | -0.1 | 0.18 | 0.7 | -0.4 | -0.96
13 | Cc1onc(-c2ccccc2Cl)c1C(=O)N[C@@H]1C(=O)N2[C@@H]1SC(C)(C)[C@@H]2C(=O)O [Cloxacillin Sodium] | 12.44 ± 0.058 | -1.62 | 0.44 | 0.15 | 0.9 | -0.29 | 0.4 | 0.63 | -0.01 | 0.86 | 1.46 | -0.33 | 0.44 | 0.97 | 2.07 | 1.65 | 1.38

Source: the supplement of paper PMC8975748
